Only some compounds are listed: those with a hit (about 3.3% of all), similar ones and a draw of the others.
ALOX12 inhib = qHTS Assay for Inhibitors of 12-hLO (12-human lipoxygenase); Polyunsaturated fatty acid lipoxygenase ALOX12 (Homo sapiens), P18054; purified 12-hLO, xylenol orange hydroperoxide absorbance; Potency, µM (top dose mostly 57.1 µM), most hits filed as inhibitors; 150,000 compounds, 0.12% hits; AID 1452, 2008; further: nearly all actives have a fitted effect of over 55% in size
Target sequence (P18054 whole entry, looked up): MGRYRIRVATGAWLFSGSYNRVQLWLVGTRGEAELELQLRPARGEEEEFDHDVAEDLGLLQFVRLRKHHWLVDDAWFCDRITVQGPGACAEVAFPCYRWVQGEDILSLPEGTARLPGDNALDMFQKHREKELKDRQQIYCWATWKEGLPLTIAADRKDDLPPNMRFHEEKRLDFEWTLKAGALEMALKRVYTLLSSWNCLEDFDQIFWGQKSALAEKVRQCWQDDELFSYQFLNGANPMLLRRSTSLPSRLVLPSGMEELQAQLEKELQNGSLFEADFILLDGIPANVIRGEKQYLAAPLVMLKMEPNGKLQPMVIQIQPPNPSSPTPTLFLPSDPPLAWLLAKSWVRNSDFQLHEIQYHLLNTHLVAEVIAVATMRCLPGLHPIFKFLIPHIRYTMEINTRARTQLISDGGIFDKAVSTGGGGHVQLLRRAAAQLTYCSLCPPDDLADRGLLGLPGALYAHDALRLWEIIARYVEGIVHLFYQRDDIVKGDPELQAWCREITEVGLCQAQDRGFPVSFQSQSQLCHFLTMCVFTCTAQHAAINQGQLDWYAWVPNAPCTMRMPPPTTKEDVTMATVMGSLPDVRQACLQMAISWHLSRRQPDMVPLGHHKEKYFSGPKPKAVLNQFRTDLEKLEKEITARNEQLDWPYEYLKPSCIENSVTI
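Hydroperoxide output read as Fe(III)-xylenol orange absorbance, 573-to-405 nm ratio, after 30 min reaction with 40 uM arachidonic acid. Enzyme: 150 nM purified human 12hLO, 15 min compound preincubation; 25 mM Hepes pH 7.0, room temperature.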
PNC assembly inh = High Content Assay for Compounds that inhibit the Assembly of the Perinucleolar Compartment | PC3M PTB-GFP, PNC prevalence imaging, 16 h; stronger effect = lower value | activity change (PNC), negative = inhibition, % at 10 µM | 140,000 compounds, 3.1% hits;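 active means readout at or below -70, meaning at least 70% loss of cells showing the perinucleolar compartment, a nuclear body marking cancer cells; inconclusive means readout between -30 and a set limit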
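Read-out is percentage of cells bearing a perinucleolar compartment, from automated 20x imaging of fixed, Hoechst-stained PC3M PTB-GFP cells. Cells were seeded 4 h, then exposed 16 h to compound (23 nl of library stock) in duplicate plates.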
IMPase cell inh = qHTS Assay for Identifying the Cell-Membrane Permeable IMPase Inhibitors; Inositol monophosphatase 1 (Rattus norvegicus), P97697; CHO-M1 cells, IP1 accumulation, HTRF TR-FRET ratio; inhibition (IP1 accumulation), % at 46.1 µM; 120,000 tested, under 10 active; active means well fitted curve in the direction sought with a large enough effect in the signal ratio, not every such curve was filed as active; inconclusive means small, poorly fitted or top-dose-only effect, or a change in a side signal; inactive means no such curve, though single readings can be large or run the other way; the % refers to the signal ratio;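 further: cells stimulated with carbachol in lithium chloride buffer; higher means more IMPase inhibition seen as more IP1 and lower FRET ratio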
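CHO-M1, 2000 cells/well, cultured 16–30 h; cpd up to 46 uM; carbachol (50 uM solution, stimulation buffer w/ 50 mM LiCl, pH 7.4), 30 min 37C; IP-One TR-FRET, 10 min RT; Ex 320/Em 665, 620; Hill-fit AC50.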
HTT cytoprotect = qHTS Multiplex Assay to Identify Dual Action Probes in a Cell Model of Huntington: Cytoprotection (ATP); PC12 HTT-Q103 induced, cytoprotection, ATP luminescence, 40 h; Potency, µM (doses to about 56.4 µM), actives largely listed as activators; 230,000 compounds, 0.14% hits; AID 1471, 2008; further: nearly all actives have a fitted effect of over 45% in size
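Compounds were screened for protection of PC12 cells against cell death after tebufenozide induction (100 nM final) of mutant Huntingtin exon 1 (Q103) fused to GFP.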
NPSR antagonist = qHTS Assay for Antagonists of the Neuropeptide S Receptor: cAMP Signal Transduction. CHO-NPSR cells, cAMP TR-FRET, antagonist mode. Potency, µM (doses to about 38.3 µM), usual class: inhibitors. 220,000 compounds, 1% hits; further: nearly all actives have a fitted effect of over 50% in size
HttQ103 aggreg = qHTS Multiplex Assay to Identify Dual Action Probes in a Cell Model of Huntington: Aggregate Formation (GFP); PC12 HttQ103-GFP aggregates, Acumen cytometry, 40 h; Potency, µM (highest dose often 46.1 µM), hits mostly inhibitors; 220,000 compounds, 1.1% hits; AID 1688, 2009; further: nearly all actives have a fitted effect of over 60% in size
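Using laser scanning cytometry, GFP-positive aggregates were counted after lysis of PC12 cells induced with 100 nM tebufenozide to express HTT exon 1 Q103–GFP. Compounds were tested in titration.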
Numbers stand for hits; . = inactive; ? = inconclusive; / = no result given; ! = a repeat was not active; [ ] = remark or other dose. Unless noted, the call rests on the fitted dose curve; in most records, active means well fitted curve in the direction sought with a large enough effect; inconclusive means small, poorly fitted or top-dose-only effect, or another doubt; inactive means no such curve, though single readings can be large; an effect the other way counts as inactive or inconclusive.

SMILES | ALOX12 inhib | PNC assembly inh | IMPase cell inh | HTT cytoprotect | NPSR antagonist | HttQ103 aggreg
CCN1C(=O)C(O)(CC(=O)c2ccc(-n3cccc3)cc2)c2ccccc21 (stereo not drawn) | . | -100 | . | .[10 µM] | . | .
O=C(CSc1nnnn1-c1ccccc1)N1CCc2ccccc2C1 | . | . | . | . | . | .
O=C(Cc1ccccc1)Nc1nc(-c2cccc([N+](=O)[O-])c2)cs1 | . | -103 | . | .[10 µM] | . | .
COc1ccccc1CNC(=O)C1COc2ccccc2O1 (stereo not drawn) | . | . | . | . | . | .
O=S(=O)(Nc1nnc(-c2ccccc2)s1)c1ccc(Cl)cc1 | ? | ? | . | . | . | 35.5µM
CC(C)c1nnc(NC(=O)CSc2nnc(NC(=O)c3c(F)cccc3F)s2)s1 | / | / | / | . | . | .
COc1ccccc1-n1cnc2cc(NCc3cccs3)ccc21 | . | -81 | . | . | ? | .
O=C(NCc1cccnc1)c1ccc(COc2ccc3c(c2)CCC3)o1 | . | . | . | .[10 µM] | . | 8.9µM
Cn1c(SCc2ccccc2)nnc1C1CCCNC1 (stereo not drawn) | . | -107 | . | .[10 µM] | . | .
COc1ccc(N(C(=O)CNC(=O)c2ccco2)C(C(=O)NC2CCCCC2)c2ccco2)cc1 (stereo not drawn) | . | -126.9 | . | .[10 µM] | . | .
O=C(NCc1cccnc1)c1ccc(-c2ccc(Cl)cc2)o1 | / | / | / | .[10 µM] | . | .[9.22 µM]
C=CCn1c(-c2ccc(OC)cc2)csc1=Nc1c(C)n(C)n(-c2ccccc2)c1=O | . | . | . | ? | . | 0.79µM
Cc1cc2ccccn2c1C(=O)c1cc([N+](=O)[O-])cc([N+](=O)[O-])c1 | / | / | / | . | . | .
Cc1c(-c2ccc(O)cc2)nn(-c2ccc(O)cc2)c1-c1ccc(OCCN2CCCCC2)cc1 | . | / | . | . | / | /
N[C@H](Cc1cnc[nH]1)C(=O)O | . | / | . | . | / | /
Nc1cc2ccncc2c2ccccc12 | / | / | / | .[10 µM] | . | 0.355µM
Cn1cc(/C=N\NC(=O)C2COc3ccccc3O2)c2ccccc21 (stereo not drawn) | . | ? | / | / | . | .
CC(CN(C)C)CN1c2ccccc2Sc2ccc(C(F)(F)F)cc21 (stereo not drawn) | / | / | / | . | / | .
CCOc1ccc(C(=O)Nc2cc(-c3nc4ccccc4[nH]3)ccc2Cl)cc1[N+](=O)[O-] | . | . | / | .[10 µM] | . | 12.6µM
CS(=O)(=O)N1CCC2(CC1)CN(Cc1ccc(C#N)cc1)C2 | . | / | / | . | / | /
COC(=O)[C@@]1(Cc2ccc(OC)cc2)[C@@H]2C(=CC(=O)[C@H]2CC(=O)C(=O)N2CCCC2)CN1C(=O)c1ccccc1 | . | . | / | 7.08µM | . | ?
O=[N+]([O-])c1cc(-c2cnc3ccccc3n2)ccc1Oc1ccc(Br)cc1 | . | -106 | . | . | . | .
CCCCOc1ccc(Cl)cc1CSc1n[nH]c(C)n1 | . | . | . | . | ? | .
COc1cc2ncnc(Nc3cccc(Br)c3)c2cc1OC | . | / | . | .[1.9 µM] | / | /
Cc1ccc(-c2csc(N(C)C(=O)c3c(C)nn(-c4ccccc4)c3Cl)n2)cc1 | . | -98.7 | .[1.84 µM] | .[10 µM] | . | .
Cc1ccc(CSc2nnc(-c3cccs3)n2C)cc1 | . | -100 | . | .[10 µM] | . | .
CSCC[C@H](NC(=O)c1ccc(Cl)c([N+](=O)[O-])c1)c1nc2ccccc2[nH]1 | . | . | . | .[1.9 µM] | . | .
COc1ccccc1Nc1ncc(C(=O)N2CCC(C(N)=O)CC2)c2ccccc12 | . | . | . | .[10 µM] | . | .
CN(C)c1ccc(C(=S)Nc2ccccc2)cc1 | . | . | / | .[10 µM] | . | .
CC(C)(C)C1CCc2[nH]nc(C(=O)O)c2C1 (stereo not drawn) | . | . | . | 3.5µM | . | .
